From ChEMBL document CHEMBL4513135, “CO-ADD screening of IQOG CSIS (Spain) compounds”
Where “and” joins values, the source holds several entries; their conditions need not be identical. Identical values can stand only once. Potency and affinity values are given separately.

Key:
Staphylococcus aureus = settings: Concentration 32 ug.mL-1, ASSAY_TEST Inhibition of Bacterial Growth, detection method Absorption (OD600), MEDIA CAMHB, plate type 384well, NBS, CORNING #3640, time 18 hr
Escherichia coli = settings: Concentration 32 ug.mL-1, ASSAY_TEST Inhibition of Bacterial Growth, detection method Absorption (OD600), MEDIA CAMHB, plate type 384well, NBS, CORNING #3640, time 18 hr

SMILES	Inhibition (Staphylococcus aureus) [%]	Inhibition (Escherichia coli) [%]	Inhibition (Staphylococcus aureus; 32 ug/mL)	Inhibition (Escherichia coli; 32 ug/mL)
Cl.OCC1CCN(Cc2ccccc2)CC1	26.15	15.91		
C=C=CCN(C)Cc1cc2ccccc2n1C.O=C(O)C(=O)O	31.58	-19.52		
Cl.ClCCCCCN1CCCCC1	7.58	1.26		
Cn1c(CNNC(=O)Cc2cccc3ccccc23)cc2ccccc21	-5.85	-4.9		
COc1ccccc1C1C(C#N)=C(N)Oc2ccc3ccccc3c21 (stereo not drawn)	38.4	-7.08		
CCOC(=O)N/N=C/c1ccccc1	-2.34	-1.06		
Cl.NC1(C(=O)O)CC1c1ccccc1 (stereo not drawn)	12.81	11.66		
COc1ccc(CNNC(=O)c2cc3ccccc3[nH]2)cc1	2.37	-1.53		
CC(C)(C)OC(=O)N[C@H]1CC[C@H](O)CC1	7.19	-6.43		
C#CCN(C)Cc1cc2cc(OCCCCC3CCN(Cc4ccccc4)CC3)ccc2n1C	38.42	-8.55		
Cl.ClCCCN1CCCC1	23.18	5.15		
C=CCNCc1cc2cc(OCCCC3CCN(Cc4ccccc4)CC3)ccc2[nH]1.O.O=C(O)C(=O)O.O=C(O)C(=O)O	13.83	-23.08		
CSC1=NC2(CC2c2ccccc2)C(=O)N1C (stereo not drawn)	-3.53	-1.26		
Nc1c2c(nc3c1C(c1c(Cl)cccc1Cl)c1ccc4ccccc4c1O3)CCCC2 (stereo not drawn)	2.04	3.11		
COC1=C(C#N)CCC(=O)N1	33.45	-6.96		
Nc1c2c(nc3c1C(c1ccc(Cl)c(Cl)c1)c1ccc4ccccc4c1O3)CCCC2 (stereo not drawn)	-15.84	-11.77		
O=C(Cc1c[nH]c2ccccc12)NNCc1ccccc1	-6.19	-10.21		
Nc1c2c(nc3c1C(c1ccccc1)c1ccc4ccccc4c1O3)CCCC2 (stereo not drawn)	23.6	-5.04		
C#CCN(C)c1ncc(C#N)c(N)n1	39.34	-4.49		
COc1ccc2cc(C3C4=C(CC(C)(C)CC4=O)Oc4nc5c(c(N)c43)CCC5)c(Cl)nc2c1 (stereo not drawn)	18.17	11.31		
N#Cc1ccc(Br)cc1N	4.6	16.76		

SMILES	Inhibition (Staphylococcus aureus) [%]	Inhibition (Escherichia coli) [%]	Inhibition (Staphylococcus aureus; 32 ug/mL)	Inhibition (Escherichia coli; 32 ug/mL)
Cn1ccnc1C1c2ccc3cccnc3c2Oc2nc3c(c(N)c21)CCC3 (stereo not drawn)	14.96	-15.51		
N#CC1=C(N)Oc2c(ccc3ccccc23)C1c1ccc(Cl)c(Cl)c1 (stereo not drawn)	0.79	0.95		
O=C(NNC(Cc1ccccc1)Cc1ccccc1)c1cc2ccccc2[nH]1	-3.72	-3.49		
Cn1c(CO)cc2cc(OCCCC3CCN(Cc4ccccc4)CC3)ccc21	7.02	-17.9		
COc1cccc(C2C(C#N)=C(N)Oc3[nH]nc(C)c32)c1 (stereo not drawn)	6.27	6.61		
C#CCNc1nc(NC2CCN(Cc3ccccc3)CC2)c(C#N)c(-c2ccccc2)c1C#N	-5.25	-23.87		
CCOC(=O)c1c(C)nc(N)c(C#N)c1-c1cccs1	5.52	-18.22		
COc1ccc2cc(C3C(C(C)=O)=C(C)Oc4nc5c(c(N)c43)CCCCC5)c(Cl)nc2c1 (stereo not drawn)	26.1	15.71		
N#Cc1cc(C#N)c(NCCC2CCN(Cc3ccccc3)CC2)nc1N	49.11	-25.69		
COc1nc2nc3c(c(N)c2cc1C#N)CN(Cc1ccccc1)CC3	9.36	4.83		
C=C1CN(C)c2c(C#N)cc(C#N)c(=N)n21	13.03	-14.43		
COc1ccc(C2C(C#N)=C(N)Oc3[nH]nc(C)c32)cc1 (stereo not drawn)	4.82	6.91		
C#CCNc1nc(N)c(C#N)c(-c2ccccc2)c1C#N	3.95	15.49		
COc1ccc(C2c3c(nc4c(c3N)CCCC4)Oc3ccc4ccccc4c32)cc1 (stereo not drawn)	18.52	4.53		
O=C(Cc1c[nH]c2ccccc12)N/N=C/c1ccco1	4.9	-3.66		
COc1ccc2nc(Cl)c(C=O)cc2c1			19.77% and 20.88%	18.53% and 18.96%
CCOC(=O)c1c[nH]c2ccc(OCc3ccccc3)cc12	5.22	6.31		
CC(=O)Oc1ccc(C=C2N=C(c3ccccc3)OC2=O)cc1	10.97	17.49		
COc1cccc(C2c3ccc4ccccc4c3OC(=NBr)C2(Br)C#N)c1 (stereo not drawn)	27.48	-7.21		
NC(=O)N/N=C/c1c[nH]c2ccccc12	3.48	5.19		
Cc1nc2c3c(C)nn(-c4ccccc4)c3ncn2n1	11.24	12.68		

SMILES	Inhibition (Staphylococcus aureus) [%]	Inhibition (Escherichia coli) [%]	Inhibition (Staphylococcus aureus; 32 ug/mL)	Inhibition (Escherichia coli; 32 ug/mL)
N#Cc1c(-c2ccccc2)c2ccc3ccccc3c2oc1=O	33.43	-8.95		
CN(C)c1nc(N)c(C#N)c(-c2ccccc2)c1C#N	7.52	0.57		
CCC(Cc1ccccc1)NNC(=O)c1cc2ccccc2[nH]1 (stereo not drawn)	-3.17	-1.51		
C#CCN(C)c1nc(OC)c(C#N)cc1C#N	10.54	-19.1		
N#Cc1c(N)nc(NCCC2CCN(Cc3ccccc3)CC2)c(C#N)c1-c1ccccc1	34.16	-9		
CCOC(=O)c1c(C)nc2nc3c(c(N)c2c1-c1ccc(Cl)cc1)CCCCC3	2.05	-16.85		
C#CCn1c(N)c(C#N)c2cc(O)ccc21	28.27	-2.03		
CN1C/C(=C\Cl)n2c1c(C#N)c(-c1ccccc1)c(C#N)c2=O	14.24	-33.76		
CCOC(=O)/C(C#N)=C\c1ccc([N+](=O)[O-])cc1	32.65	19.98		
N#CC1(Br)C(=N)Oc2ccc3ccccc3c2C1c1cccc([N+](=O)[O-])c1 (stereo not drawn)	22.75	-22.9		
CCOC(=O)c1c(C)[nH]c2ccc(OC)cc12	-4.64	0.02		
CC(C)(C)OC(=O)Nc1ccc(Cl)cn1	37.58	-2.82		
Nc1ccccc1C(=O)N/N=C/c1c[nH]c2ccccc12	7.31	5.27		
O[C@H]1CC[C@H](NCc2ccccc2)CC1	21.55	-7.34		
CN(C)c1ccc(C(=NNC(=O)c2cc3ccccc3[nH]2)c2ccc(N(C)C)cc2)cc1	-9.28	-3.28		
COc1ccccc1-c1c(C#N)c(=O)oc2c1ccc1ccccc12	27.34	19.18		
CC1=N/C(=C(\C)c2ccccc2)C(=O)O1	-1.19	0.61		
CNC(=O)c1cc2cc(OCc3ccccc3)ccc2n1C	23.23	-13.67		
O=C(NN=Cc1c[nH]c2ccccc12)c1cccc2ccccc12	15.12	10.09		
COc1cc(CCC(N)=O)ccc1O	8.5	5.11		
Cc1ccc(C2c3c(Cl)nnnc3Oc3ccc4ccccc4c32)cc1 (stereo not drawn)	36.97	16.16		

SMILES	Inhibition (Staphylococcus aureus) [%]	Inhibition (Escherichia coli) [%]	Inhibition (Staphylococcus aureus; 32 ug/mL)	Inhibition (Escherichia coli; 32 ug/mL)
O=C1OC(c2ccccc2)=NC12CC2c1ccc([N+](=O)[O-])cc1 (stereo not drawn)	9.12	5.57		
Cc1nn(-c2ccccc2)c2ncnc(Nc3ccccc3)c12	6.52	10.84		
C#CCN1CCc2nc3nc(NC4CCN(Cc5ccccc5)CC4)c(C#N)cc3c(N)c2C1	26.68	-8.32		
N#CC1=C(Cl)Oc2c(ccc3ccccc23)C1c1cccc([N+](=O)[O-])c1 (stereo not drawn)	9.83	-16.88		
COc1ccc(C2c3c(ccc4ccccc34)OC(=N)C2(Br)C#N)cc1OC (stereo not drawn)	9.13	-16.19		
N#Cc1cc(Br)cc(Br)c1N	3.71	14.62		
N#Cc1cc(C#N)c(NCCCCC2CCN(Cc3ccccc3)CC2)nc1N	36.38	-9.24		
N#Cc1c(N)nc(N2CCCCC2)c(C#N)c1-c1ccccc1	14.68	-11.69		
COc1ccc2c(c1)cc(C(=O)Nc1ccccc1)n2C	20.93	-8.29		
COc1ccc2c(ccn2C)c1	6.16	8.07		
N#Cc1cc(C#N)c(N2CCCC2)nc1N	51.19	-9.12		
CCOC(=O)c1c(C)nc2nc3c(c(N)c2c1-c1ccccc1OC)CCCCC3	5.11	-17.67		
Cn1cc(C=O)c2ccccc21	-0.04	-4.32		
CN1C/C(=C\Br)n2c1c(C#N)cc(C#N)c2=O	16.92	-11.76		
CC#CCN(Cc1ccccc1)c1nc(N)c(C#N)c(-c2ccccc2)c1C#N	17.54	-2.98		
NNC(=O)Cc1c[nH]c2ccccc12	10.37	13.76		
COc1ccc2cc(C=O)c(Cl)nc2c1	17.7	25.34		
N#Cc1c(N)nc(NCCCC2CCN(Cc3ccccc3)CC2)c(C#N)c1-c1ccccc1	56.22	-16.73		
O=C1OC(c2ccccc2)=NC1=Cc1ccc(Cl)cc1	14.11	10.9		
Cc1ccc(S(=O)(=O)N[C@H]2CC[C@H](O)CC2)cc1	22.82	-6.91		
COc1cccc(C2c3c(ccc4ccccc34)OC(=NBr)C2(Br)C#N)c1 (stereo not drawn)	39.2	-16.78		
